Bioassay records as filed in PubChem.
Pf growth 48h: P. falciparum growth inhibition at 48 hours (one generation) | P. falciparum luciferase growth in erythrocytes, 48 h | Potency, µM (doses to about 28.7 µM), for inactives: top-dose activity change, negative = inhibition, usual class: inhibitors | actives 5.9% (n = 310,000) | AID 504832; note: potency is the fitted concentration of half-maximal effect; % is set by controls: 0 for no effect and ±100 for the full control effect
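A one-generation exposure of luciferase-tagged malaria parasites in RPMI 1640/Albumax erythrocyte culture, 37 C and 5% CO2. Inhibition is inferred from decreased luminescence after adding detection reagent.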
Shiga inhibitor: Shiga toxin inhibition; inhibition, % at 38.7 µM; actives 9.2% (n = 290,000); Vero cells, Shiga toxin protein synthesis inhibition reporter; in the data active = inhibition mostly above about 28%, no sharp cut-off; inactive = mostly below about 43%; note: 0% is about no effect
Pf growth 96h: P. falciparum growth inhibition at 96 hour, primary screen for plastid delayed-death inhibitors. P. falciparum luciferase reporter growth, 96 h. Potency, µM (top dose mostly 28.7 µM), for inactives: at the highest dose activity change, negative = inhibition, most hits filed as inhibitors. actives 6.9% (n = 320,000). AID 504834; note: potency is the fitted concentration of half-maximal effect; % is set by controls: 0 for no effect and ±100 for the full control effect
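Plates of compound plus infected erythrocytes (2% hematocrit, 0.05% parasitemia final) incubate 96 hours, 37 C, 5% CO2. Detection reagent added; reduced luminescence from the parasites' luciferase reporter flags inhibition.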
LmPK inh: blocks Leishmania mexicana pyruvate kinase activity; Potency, µM (top dose mostly 57.5 µM), without a hit: at the top dose activity change, negative = inhibition, actives largely listed as inhibitors; Q27686; actives 0.37% (n = 290,000); purified LmPK, Kinase-Glo ATP luminescence, 1 h; note: potency is the fitted concentration of half-maximal effect; % is set by controls: 0 for no effect and ±100 for the full control effect
Target sequence (Q27686 whole entry, looked up): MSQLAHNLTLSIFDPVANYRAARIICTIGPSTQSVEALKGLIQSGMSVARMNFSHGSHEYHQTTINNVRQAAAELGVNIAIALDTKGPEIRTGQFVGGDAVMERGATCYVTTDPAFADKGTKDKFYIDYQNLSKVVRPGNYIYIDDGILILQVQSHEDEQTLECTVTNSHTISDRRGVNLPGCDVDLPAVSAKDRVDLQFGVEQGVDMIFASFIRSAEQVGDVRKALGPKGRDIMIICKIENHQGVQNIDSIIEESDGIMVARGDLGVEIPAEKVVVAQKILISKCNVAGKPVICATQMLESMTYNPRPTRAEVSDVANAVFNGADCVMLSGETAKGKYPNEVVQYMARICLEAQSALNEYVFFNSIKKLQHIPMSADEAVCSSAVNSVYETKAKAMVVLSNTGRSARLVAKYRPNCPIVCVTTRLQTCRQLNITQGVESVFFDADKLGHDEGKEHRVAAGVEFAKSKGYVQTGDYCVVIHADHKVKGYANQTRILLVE
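Purified LmPK (0.1 nM) with 0.5 mM PEP and 0.1 mM ADP in imidazole buffer pH 7.2 with MgCl2/KCl, 1 h at room temperature. ATP formed was read by luciferase luminescence and normalized to no-enzyme and uninhibited controls.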
CHX counter: counter-screen hit for Shiga toxin inhibitors, cycloheximide. actives 12% (n = 300,000). max response, %. cell reporter, cycloheximide protein synthesis inhibition counterscreen; in the data active = max response mostly above about 13%, no sharp cut-off; inactive = mostly below about 14%; note: read at 38.3 µM for the half of the compounds with a filed dose; 0% is about no effect
* = called active by the depositor; u = inconclusive; x = not tested or not shown; [ ] = remark or other dose. Hits are enriched below; roughly 22% of the tested compounds scored in any of these assays. Unless noted, calls come from the whole dose curve; as a rule, active = well fitted inhibition curve with a large enough effect; inconclusive = small, poorly fitted or top-dose-only effect, or another doubt; inactive = no such curve, though single readings can be large or run the other way.

SMILES	Pf growth 48h	Shiga inhibitor	Pf growth 96h	LmPK inh	CHX counter
CCN(CC)C(=O)c1ccccc1NC(=O)CN1C(=O)c2ccccc2S1(=O)=O	24%	2	u	0%	-2
O=C1Nc2c(c(=O)[nH]c(=O)n2Cc2ccccc2)C1(NS(=O)(=O)c1ccccc1)C(F)(F)F (centres undefined)	76%	-6	15µM*	-6%	-1
CCCS(=O)(=O)c1nc(S(=O)(=O)c2ccc(C)cc2)c(N2CCOCC2)s1	12µM*	9	-23%	-4%	3
N#CC1=C(N)Oc2cc(N)ccc2C1c1ccc(F)cc1F (centres undefined)	1%	-2	5.9µM*	1%	-2
Cc1cc(C(=O)CSc2nnnn2-c2ccccc2)c(C)n1CC1CCCO1 (centres undefined)	178%	49*	-2%	1%	58*
COc1ccc(C)cc1NC(=O)c1cc(S(=O)(=O)N2CCCCC2)ccc1N1CCOCC1	12µM*	x	u	x	x
CCOC(=O)C1=C(N)OC2=C(C(=O)CC(C)(C)C2)C1c1ccco1 (centres undefined)	0%	-5	-4%	0%	-2
Cc1ccc(OCC(=O)N(C)CC(=O)Nc2cccc(F)c2)cc1	0%	-10	-30%	1%	-2
CN1CN(C)c2cccc3cccc1c23	u	-11	4.1µM*	1%	0
O=C(N/N=C/c1cccs1)c1cccc(NC(=O)c2ccccc2Cl)c1	5%	28	-13%	3%	18*
COc1ccc(NC(=O)c2cccc(NC(=O)c3ccccc3)c2)cc1	-6%	25	1%	-7%	18*
CCOC(=O)c1sc(NC(=O)CCN2C(=O)c3ccccc3C2=O)c(C(=O)OCC)c1C	16%	22	13µM*	3%	13*
O=C(Oc1cncc(Cl)c1)c1ccco1	-19%	13	-26%	2%	-3
CN(C)c1ccc(N=Nc2ccc(S(N)(=O)=O)cc2)cc1	51%	89*	-25%	-6%	52*
Cc1cc(C(=O)NNC(=S)NC(C)c2ccccc2)c2ccccc2n1 (centres undefined)	-16%	-21	10µM*	1%	-3
COC(=O)c1ccc(CNC(=O)c2cc(COc3cncc(Cl)c3)on2)cc1	-12%	-10	u	-13%	17
O=C(/C=C/c1ccc(F)cc1)NC(=S)Nc1ccccc1C(=O)NC1CCCCC1	0%	-3	-1%	0%	1
Cc1ccc(CNS(=O)(=O)CCNC(=O)c2ccc3c(c2)OCO3)cc1	20%	x	49%	x	x
CCCNS(=O)(=O)c1cc2c3c(c1)CCN3C(=O)CC2	15%	-11	19%	-6%	-1
COc1ccc(NC(=O)N2CCN(C(=O)Nc3ccc(OC)cc3)CC2)cc1	-28%	0	-11%	5%	-3
COc1ccccc1N=Nc1ccc(O)c2ncccc12	2.9µM*	90*	2%	-1%	62*
Cc1ccc(C2c3c(-c4ccccc4O)n[nH]c3C(=O)N2Cc2ccncc2)cc1 (centres undefined)	u	-11	u	2%	-5
O=C(/C=C/c1ccc([N+](=O)[O-])cc1)NNC(=O)C1CC1	27%	-13	50%	2%	5
COc1cccc(C2c3c(-c4cc(Cl)c(C)cc4O)n[nH]c3C(=O)N2Cc2cccnc2)c1 (centres undefined)	x	-19	6.6µM*	2%	-2
CCOc1ccc(-c2nnc(-c3ccncc3)o2)cc1OCC	-12%	1	44%	6%	0
SMILES	Pf growth 48h	Shiga inhibitor	Pf growth 96h	LmPK inh	CHX counter
CCOc1ccc2c(c1)c(N=O)c(O)n2C	1%	-5	u	-2%	-1
Cc1cccc(-n2ncc3c(N(C)C4CCCCC4)ncnc32)c1	22%	127*	134%	-11%	90*
COc1ccc(Cl)cc1C(=O)NNC(=O)c1csc(N2CCOCC2)n1	-2%	x	0%	x	x
O=C(c1cc(C2CC2)nn1-c1ccccc1)N1CCN(c2ccc(O)cc2)CC1	10µM*	x	u	x	x
CCCCN1C(=O)NC(c2ccc(OC)cc2)C(C(=O)OCc2ccccc2)=C1C (centres undefined)	u	17	5.2µM*	-1%	5
O=C(N/N=C/c1cn[nH]c1-c1ccc(Cl)cc1)c1ccc([N+](=O)[O-])cc1	45%	-17	49%	1%	2
O=C(O)/C=C/c1ccc(S(=O)(=O)NCc2ccco2)cc1	22%	12	u	2%	5
COc1cc2c(cc1OC)CN(c1ccc([N+](=O)[O-])c(C(F)(F)F)c1)CC2	u	-6	u	1%	-3
CCCc1ccc(-c2cc(NC(=O)CSc3nnc(N)s3)n(-c3ccccc3)n2)cc1	23%	99*	39%	-7%	43*
N=c1n(CC(=O)c2ccc([N+](=O)[O-])cc2)c2ccccc2n1Cc1ccccc1	8.3µM*	16	u	-1%	0
COC(=O)c1cc2ccccc2oc1=O	0%	6	x	0%	14
O=C(NCc1ccccn1)c1ccc(COc2ccc(Cl)cc2)o1	0%	1	u	-10%	-2
CS/C(N)=N/N=C/c1ccc2c(c1)OCO2	109%	71*	180%	u	25*
O=C(CS(=O)CC(=O)Nc1cccnc1)Nc1ccc(F)cc1 (centres undefined)	u	20	-2%	4%	-4
O=C(Nc1ccc(C(=O)N2CCCCC2)cc1)c1cccs1	42%	68*	30%	-17%	19*
CCC(C)c1ccc(NC(=S)Nc2ccc(OC)cc2)cc1 (centres undefined)	-3%	-1	-25%	-2%	15
Cc1cc(=O)[nH]c(SCC2COC3(CCCCC3)O2)n1 (centres undefined)	-10%	-1	8%	-4%	2
CCc1cccc(C)c1NC(=O)c1ccc(CN2CCc3ccccc3C2)cc1	4.7µM*	-5	1.5µM*	2%	-2
CN1CCC(=NNC(=O)C(=O)Nc2ccccc2F)CC1	13%	13	-5%	3%	-2
O=C(Nc1ccc(Cl)cc1)/C(=C/c1cccc(O)c1)c1nc2ccccc2s1	9.3µM*	154*	4.1µM*	1%	95*
COc1cc(/C=C2\N=C3CCCCCN3C2=O)ccc1O	8%	114*	x	-10%	30*
COc1ccc(CNCCc2c[nH]c3ccccc23)c(OC)c1OC	-10%	-6	u	-2%	-2
Cc1cccc(OCCNC(=O)CCNS(=O)(=O)c2ccc3ccccc3c2)c1	u	x	-28%	x	x
COc1ccc(C(=O)N2CCCCCC2)cc1OC1CCN(C(C)=O)CC1	37%	-3	10µM*	6%	5
O=C(N/N=C/c1c(O)n(CCC2=CCCCC2)c(=O)[nH]c1=O)c1ccccc1	25%	21	u	2%	27*
